The values below come from PubChem BioAssay (NCATS).

Results filed as inconclusive are left out. A call without a number means that no potency is given here. Active and inactive are the calls of the source. Calls come from the whole dose curve; as a rule, active = well fitted cell-killing curve with a large enough effect; inconclusive = small, poorly fitted or top-dose-only effect; inactive = flat fitted curve, though single readings scatter.
Potency is the fitted concentration of half-maximal effect.

The assay is described as follows: Cell Viability - H-4-II-E (AID 543). Note: nearly all actives have a fitted effect of over 35% in size. The conditions noted are these: H-4-II-E rat hepatoma viability; series mostly up to 92.2 µM. An excerpt:
NIH Chemical Genomics Center [NCGC]
NIH Molecular Libraries Screening Centers Network [MLSCN]
National Institutes of Environmental Health Sciences [NIEHS]
National Toxicology Program [NTP]
We have developed a 1536-well cell-based assay for quantitative high throughput screening (qHTS) against a number of cell lines to determine in vitro cytotoxicity of small molecules. This particular assay uses the H-4-II-E cell line which is derived from rat hepatoma.
NCGC Assay Protocol Summary:
The CellTiter-Glo luminescent cell viability assay (Promega) is a homogeneous method to measure the number of viable cells in culture. The end point readout of this assay is based on quantitation of intracellular ATP, an indicator of metabolic activity, using the luciferase reaction. Luciferase catalyzes the oxidation of beetle Luciferin to oxyluciferin and light in the presence of ATP. The luminescent signal is proportional to amount of ATP present.
Using the CellTiter-Glo luminescent cell viability assay, the amount of cellular ATP was measured in the H-4-II-E cell line with complete culture medium following compound treatment for 40 hours. The assay was performed in opaque white Kalypsys 1536-well plates. In the screen, tamoxifen and doxorubicin were used as positive controls. Library compounds were measured for their ability to cause acute toxicity in the cell line, as reflected by a decrease in intracellular ATP levels, in a concentration-dependent manner. […] AC50 values were determined from concentration-response data modeled with the standard Hill equation.
qHTS protocol fo CellTiter Glo H-4-II-E cellular assay
[Step] [Parameter] [Value] [Description]
1. Reagent; 5 uL; 1500 H-4-II-E cells/well
2. Time; 5 hr; 37 °C incubation
4. Controls; 23 nL; Tamoxifen 0.34 uM to 100 uM & Doxorubicin 0.02 nM to 100 uM
5. Time; 40 hr; 37 °C incubation
6. Reagent; 5 uL; CellTiter Glo reagent
7. Time; 20 min; Room Temperature
8. Detection; Luminescence; Viewlux plate reader
Keywords: cell viability, cytotoxicity, H-4-II-E cell line, luminescence, NTPHTS, NTPHTS_NCGC, NIEHS, EPA, DSSTox, MLSMR, MLSCN, NIH Roadmap, qHTS, NCGC
`Nc1ccn([C@H]2CC[C@@H](CO)O2)c(=O)n1`: the Potency entry is “inactive”.

For the compound `Cn1c(=O)c2c(ncn2C)n(C)c1=O`, the Potency entry is “inactive”. With `CC(C)NCC(O)c1ccc(O)c(O)c1` (stereo not given) the entry was “inactive”. The figure for `COc1cc2c(c(OC)c1OC)-c1ccc(OC)c(=O)cc1[C@@H](NC(C)=O)CC2` is 126 nM (active). With `CCC1(c2ccccc2)C(=O)NCNC1=O` the entry was “inactive”; with `N[C@@H](Cc1c[nH]c2ccc(O)cc12)C(=O)O`, “inactive”. In the case of `NCCS(=O)(=O)O`, the Potency entry is “inactive”. Turning to `COc1ccc2c(c1)c(CC(=O)O)c(C)n2C(=O)c1ccc(Cl)cc1`, the Potency result is “inactive”. The entry for `Cc1cn([C@H]2C=C[C@@H](CO)O2)c(=O)[nH]c1=O` is “inactive”; for `NS(=O)(=O)c1cc2c(cc1Cl)NCNS2(=O)=O` it is “inactive”. The figure for `CC(C)C(=O)Nc1ccc([N+](=O)[O-])c(C(F)(F)F)c1` is 39800 nM (active); for `Cc1cn([C@H]2C[C@H](N=[N+]=[N-])[C@@H](CO)O2)c(=O)[nH]c1=O` it is “inactive”; for `COc1ccc2[nH]cc(CCNC(C)=O)c2c1` it is “inactive”.

On to `Cn1c(=O)c2[nH]cnc2n(C)c1=O`, for which the Potency entry is “inactive”.

Consider `O=c1[nH]cc(F)c(=O)[nH]1`, for which the Potency is 631 nM (active).
